The record followed here is PubChem BioAssay (NCI).

Compounds without any hit were thinned out: in the full panel of roughly 83,000, 20% have a hit.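 Testing used 96-well plates and a 48-hour single-concentration exposure. Example: -40 means 40% of the starting cells died.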 Active and inactive are the calls of the source. Rule for the calls: active = growth percent below 10; inactive = the rest.

The test system of the first assay is SNB-75 CNS. Briefly: NCI-60 one-dose screen, 48 h (100 = growth as untreated, 0 = no growth, -100 = all killed). Conditions: 10 µM unless noted.
With `CCCCCCCCCCCCCC[n+]1ccc2c(C)c3c(c(C)c2c1)c1cc(O)ccc1n3CC`, the growth was -59.9% (active).
Regarding `C=C(C)[C@@H]1CCC[C@]2(C(=O)OC)CC[C@]3(C)[C@@H](CC[C@@H]4[C@@]5(C)CCCNC(C)(C)[C@@H]5CC[C@]43C)[C@@H]12`, the growth was 91.7% (inactive).
On the same count and under the same terms, under `COc1cc2c(cc1-c1c(C)noc1C)ncc1nc(C3CCOCC3)n(C3CCC(OC(F)F)CC3)c12` (centres undefined) stands 12.9% (inactive); under `O=C1CCC(C(=O)N/N=C/c2ccc([N+](=O)[O-])cc2)N1` (centres undefined), 75.4% (inactive); under `COc1cc(C(=O)/C=C/c2c(-c3cccs3)nc3sc(C)cn23)cc(OC)c1OC`, -15.6% (active).
Turning to `O=C(NS(=O)(=O)c1ccccc1)n1cc(-c2ccncc2)c(-c2cc(O)cc(Cl)c2)n1`, the growth was 82.6% (inactive).
As to `COC(CCP(=O)(c1ccccc1)c1ccccc1)(C(=O)c1ccccc1)c1ccccc1` (centres undefined), the growth is 84.9% (inactive).
Turning to `Cn1nc(-c2ccc(Cl)cc2)nc2c(=O)n(C)c(=O)nc1-2`, the growth was -100% (active).
With `CC1(C)CCC[C@]23C(=O)O[C@](O)(C(=O)C4=C[C@@](C)(/C=C/CCCc5ccc6ccc7cccc8ccc5c6c78)CC[C@@]42O)[C@@H]13`, the growth was -78.8% (active).
In the case of `COc1ccc(C2=C/C(=C\c3ccccc3O)C(=O)N2Cc2ccccc2)cc1`, the growth was 92.3% (inactive).

For a further assay, the system named is SNB-19 CNS. The description is as above. As to conditions: 10 µM unless noted.
For the molecule `COc1ccccc1-c1nc2ccc3[nH]ncc3c2c2c1CCCC2`, the growth was 85.6% (inactive).
On the same count and under the same terms, with `O=c1ccc2nc(-c3ccccc3)nn(-c3ccccn3)c-2c1` the figure was 102% (inactive).
Still for that read-out and setting: under `Nc1ncc(-c2ccc3ncnc(N4CCc5cc(F)c(Cl)cc54)c3c2)cc1C=O` stands 37% (inactive); under `C#Cc1ccc(NC(=O)Cc2ccc(/C=C/C(=O)c3nccn3C)cc2)cc1`, 39.3% (inactive); under `CCCCN(CCC#N)C(N)=O`, 98.9% (inactive).
With `COc1ccc(-c2cn(Cc3ccc4c(Br)cc(Br)c(O)c4n3)nn2)cc1`, the growth is 96.9% (inactive).
In the case of `CCc1ccc(Cc2cnc(NC(=O)c3cc(C)oc3C)s2)cc1`, the growth was 37.1% (inactive).
Take `COc1cc(/C=C/c2cc(/C=C/c3ccc(O)c(OC)c3)n(C(=O)Nc3ccc(C)cc3C)n2)ccc1O`: the growth is 2.45% (active).
On the same count and under the same terms, under `Clc1nc(N2CCC[N+]3(CC2)CC[N+]2(CCCNCC2)CC3)nc(N2CCC[N+]3(CC2)CC[N+]2(CCCNCC2)CC3)n1` (centres undefined) stands 112% (inactive); under `O=S(=O)(Nc1ccc(Br)cc1)c1ccc(-c2cnc(C3CC3)o2)cc1`, 35.3% (inactive); under `O=C1N/C(=N/N=C(c2ccccc2)c2ccccc2)S/C1=C\c1ccc(Br)cc1`, 100% (inactive).
`COc1cc(OCc2cccc(-c3ccc4c(c3)OCCO4)c2C)cc(OC)c1C=O`: the growth was 72.7% (inactive).
The same measure, in the same setting: under `COC(=O)c1c(C)nc(C)c2c1C(=O)C(Br)=C(NCCCCO)C2=O` stands 75.3% (inactive).
Still for that read-out and setting: with `COc1ccc(CNc2c3ccccc3nc3ccccc23)cc1OC` the figure was 21.8% (inactive); with `COc1cc(/C=C/C(=O)c2ccc(-n3cc(CN4CCN(c5cc6c(cc5F)c(=O)c(C(=O)O)cn6C5CC5)CC4)nn3)cc2)cc(OC)c1OC`, 76.7% (inactive).
Still for that read-out and setting: with `CCCCCC(C)(O)C(C(=O)O)c1ccccc1` (centres undefined) the figure was 97.1% (inactive); with `C[C@@H]1N=C(c2ccc(Cl)cc2Cl)Nc2nc3ccccn3c2C1=O`, 60.8% (inactive); with `O=C(Nc1ccccc1)Nc1ccccc1CNc1nc(Nc2ccc(OCCN3CCCC3)cc2)ncc1Cl`, 70.6% (inactive).
In the case of `COc1ccc(S(=O)(=O)N(C)c2oc(-c3ccc(Cl)cc3)nc2C#N)cc1`, the growth was 81% (inactive).
`COc1cccc(C(=O)Nc2cccc(NC(=O)c3ccccn3)c2)c1`: the growth was 108% (inactive).
Still for that read-out and setting: under `CS(=O)(=O)c1ccc(/C(=N/NC(N)=S)c2ccc(F)cc2)cc1` stands 99.9% (inactive); under `CSc1nc(N)c2c(n1)NC(c1ccccc1)C1CCc3ccccc3C1=N2` (centres undefined), 79% (inactive); under `COc1cccc(CNc2nnc(C)c(C)n2)c1O`, 93.4% (inactive).
As for `COc1ccc(NC(=O)CSc2oc(-c3ccccc3)nc2S(=O)(=O)c2ccc(Cl)cc2)c(OC)c1`, the growth is 55.4% (inactive).
As to `O=C(c1ccc(F)cc1)C1CCN(CCn2c(=O)[nH]c3ccccc3c2=O)CC1`, the growth is 110% (inactive).
As to `CC(=O)OCC(=O)O[C@@H]1C[C@]2(C(C)C)O[C@@]1(C)[C@@H]1CC[C@@H](C)[C@H]1[C@@H]2OC(=O)/C=C/c1ccccc1`, the growth is 86.6% (inactive).
As for `O=C(Nc1ncc(Cc2ccccc2)s1)c1cc(-c2ccccc2)nc2ccccc12`, the growth was 98.1% (inactive).
For `O=c1cc(-c2nccc3c2[nH]c2ccccc23)c2cc(Cl)ccc2o1`, the growth was 43.7% (inactive).
Turning to `O=C(CN1C(=O)NC2NC(=O)NC21)N/N=C/c1cccc([N+](=O)[O-])c1` (centres undefined), the growth is 98.8% (inactive).
Turning to `CCCCCCCCCCCCCC[n+]1ccc2c(C)c3c(c(C)c2c1)c1cc(O)ccc1n3CC`, the growth is -77.9% (active).
On the same count and under the same terms, under `C=C(C)[C@@H]1CCC[C@]2(C(=O)OC)CC[C@]3(C)[C@@H](CC[C@@H]4[C@@]5(C)CCCNC(C)(C)[C@@H]5CC[C@]43C)[C@@H]12` stands 88.3% (inactive).
As to `COc1cc2c(cc1-c1c(C)noc1C)ncc1nc(C3CCOCC3)n(C3CCC(OC(F)F)CC3)c12` (centres undefined), the growth was 75.3% (inactive).
As for `O=C1CCC(C(=O)N/N=C/c2ccc([N+](=O)[O-])cc2)N1` (centres undefined), the growth is 99.9% (inactive).
Turning to `COc1cc(C(=O)/C=C/c2c(-c3cccs3)nc3sc(C)cn23)cc(OC)c1OC`, the growth is 15.5% (inactive).
Turning to `O=C(NS(=O)(=O)c1ccccc1)n1cc(-c2ccncc2)c(-c2cc(O)cc(Cl)c2)n1`, the growth was 115% (inactive).
`COC(CCP(=O)(c1ccccc1)c1ccccc1)(C(=O)c1ccccc1)c1ccccc1` (centres undefined): the growth was 71.6% (inactive).
Same read-out and setting: under `Cn1nc(-c2ccc(Cl)cc2)nc2c(=O)n(C)c(=O)nc1-2` stands -84.5% (active); under `CC1(C)CCC[C@]23C(=O)O[C@](O)(C(=O)C4=C[C@@](C)(/C=C/CCCc5ccc6ccc7cccc8ccc5c6c78)CC[C@@]42O)[C@@H]13`, -95.5% (active); under `COc1ccc(C2=C/C(=C\c3ccccc3O)C(=O)N2Cc2ccccc2)cc1`, 82.3% (inactive).
